For 17 compounds, growth results are on record in PubChem BioAssay (NCI).

Some test systems named below: T-47D breast; BT-549 breast; MDA-MB-435 melanoma; SW-620 colon; MCF7 breast; HCT-116 colon; HCC-2998 colon; KM12 colon.
Holding throughout (test): NCI-60 one-dose screen, 48 h (100 = growth as untreated, 0 = no growth, -100 = all killed)
Conditions in all cases: 10 µM unless noted

Structures are written as SMILES. The panel holds about 83,000 compounds, 20% with a hit somewhere; the sample as a whole holds those more often.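 Activity criterion: percent growth below 10, measured after cells in 96-well plates were exposed to a single compound concentration for 48 hours.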 A number with no mark means an inactive call. Calls of active or inactive are those of the source.

Consider `COc1cc(/C=C2\C(=O)Nc3ccc(N(C)C)cc32)cc(OC)c1OC`, for which the growth is 34.3% in the assay on T-47D breast; 6.82% (active) in the assay on BT-549 breast; -37.7% (active) with MDA-MB-435 melanoma; 8.08% (active) in the assay with SW-620 colon; 12% with MCF7 breast; 13.7% in the assay on HCT-116 colon. For the same compound, the growth in the assay with HCC-2998 colon was 49.1%.

Consider `Cc1cc(C)cc(NC(=O)Cn2nncc2CN2C(=O)CSC2=O)c1`, for which the growth with T-47D breast was 99.9%; in the assay on BT-549 breast, 101%; with MDA-MB-435 melanoma, 103%; with SW-620 colon, 99.7%; in the assay with MCF7 breast, 93.4%; in the assay on HCT-116 colon, 107%. For the same compound, the growth in the assay with HCC-2998 colon is 108%; in the assay on KM12 colon, 110%.

Consider `CCOc1cccc(/C=N/NC(=O)Cc2ccc(Nc3ccnc(C(F)(F)F)c3)cc2)c1O`, for which the growth in the assay with T-47D breast is 15.7%; with BT-549 breast, 40.7%; in the assay with MDA-MB-435 melanoma it was 40.3%; in the assay with SW-620 colon, 21.5%; in the assay with MCF7 breast, 5.26% (active); in the assay on HCT-116 colon, 20.9%. For the same compound, the growth in the assay with HCC-2998 colon is 37.4%; with KM12 colon, 30.1%.

`FC(F)(F)c1ccc(/C=N/Nc2nnc3n2N=C(c2ccc(Cl)cc2)CS3)cc1`: the growth is 65.5% in the assay on T-47D breast; 58.2% in the assay on BT-549 breast; 70.8% in the assay with MDA-MB-435 melanoma; 77.6% in the assay with SW-620 colon; 61.2% in the assay with MCF7 breast; 32.8% in the assay with HCT-116 colon. In addition, the growth in the assay with HCC-2998 colon is 98.7%; with KM12 colon, 76.9%.

With `COc1cccc(CC(C)=C(c2ccc(OCCCN(C)C)cc2)c2ccc(OCCCN(C)C)cc2)c1`, the growth in the assay with T-47D breast is -68.2% (active); with BT-549 breast, 55.3%; in the assay with MDA-MB-435 melanoma it was -91.7% (active); with SW-620 colon it was -80.1% (active); in the assay with MCF7 breast, -73.6% (active); in the assay on HCT-116 colon, -75.6% (active). The growth in the assay with HCC-2998 colon is -71% (active); with KM12 colon, -83% (active).

Turning to `CCCCC(CCc1ccccn1)C(=O)c1ccccc1` (stereo unspecified), the growth in the assay on T-47D breast was 100%; in the assay on BT-549 breast, 108%; in the assay with MDA-MB-435 melanoma, 111%; in the assay with SW-620 colon it was 112%; in the assay on MCF7 breast, 105%; with HCT-116 colon, 109%. The figures for the growth with HCC-2998 colon and in the assay with KM12 colon were 111% and 136%, respectively.

As for `O=C(Nc1ccc2ncnc(Nc3ccc(F)c(Cl)c3)c2c1)c1cccs1`, the growth with T-47D breast is 28.8%; with BT-549 breast it was 68.3%; with MDA-MB-435 melanoma, 70.2%; in the assay on SW-620 colon it was 93.2%; in the assay on MCF7 breast it was 56.1%; in the assay with HCT-116 colon, 54.7%. Moreover, in the assay with HCC-2998 colon, the growth is 99.2%.

`Cc1ccc(/C=C/C(=N/N=C(N)N)c2ccccc2)cc1`: the growth is 40.9% in the assay with T-47D breast; 47.7% with BT-549 breast; -16.9% (active) with MDA-MB-435 melanoma; 25.9% in the assay with SW-620 colon; 11.6% in the assay with MCF7 breast; 20.1% in the assay with HCT-116 colon. For the same compound, the results for the growth in the assay on HCC-2998 colon and in the assay on KM12 colon were 20.9% and 14.8%, respectively.

Take `O=C(O)c1cn(-c2ccccc2)nc1-c1ccc(O)cc1`: the growth in the assay with T-47D breast was 101%; in the assay with BT-549 breast it was 99.3%; in the assay on MDA-MB-435 melanoma, 103%; with SW-620 colon it was 98.5%; with MCF7 breast, 88.7%; in the assay with HCT-116 colon, 96.4%. In addition, the growth in the assay on HCC-2998 colon was 95.5%.

As to `COc1cc(-c2nc(-c3nc4cc(C(=O)c5ccccc5)ccc4[nH]3)cc3c2[nH]c2ccccc23)cc(OC)c1OC`, the growth in the assay on T-47D breast was 88.9%; with BT-549 breast, 79.7%; in the assay on MDA-MB-435 melanoma, 96.2%; in the assay with SW-620 colon it was 103%; with MCF7 breast, 86.3%; with HCT-116 colon, 82.6%. Further, the growth with HCC-2998 colon was 104%; in the assay on KM12 colon it was 84.5%.

For `COc1ccc(/C(=C\c2ccc3c(c2)OCO3)C(=O)Nc2nc3ccccc3s2)cc1`, the growth in the assay on T-47D breast is 86.1%; with BT-549 breast, 103%; in the assay on MDA-MB-435 melanoma, 99.1%; in the assay with SW-620 colon, 108%; in the assay on MCF7 breast, 107%; in the assay on HCT-116 colon, 85.4%. Moreover, the growth is 109% in the assay with HCC-2998 colon and 101% with KM12 colon.

In the case of `CCCCCCCCCCCCCCCC1=NCC[N+]1(CCO)CCO`, the growth with T-47D breast was 78.8%; in the assay on BT-549 breast, 79.6%; with MDA-MB-435 melanoma, 30.7%; in the assay on SW-620 colon, 57.6%; in the assay with MCF7 breast, 50.5%; in the assay on HCT-116 colon, 12.1%. The growth in the assay with HCC-2998 colon was 82.5%.

`O=C(O)/C=C(\c1nc2ccc([N+](=O)[O-])cc2[nH]1)c1cc(Cl)ccc1O`: the growth in the assay on T-47D breast is 5.42% (active); in the assay with BT-549 breast, 8.6% (active); in the assay with MDA-MB-435 melanoma, 20.5%; with SW-620 colon, 28.6%; with MCF7 breast, 13.4%; in the assay with HCT-116 colon it was 8.05% (active). The growth with HCC-2998 colon is 27.8%; in the assay with KM12 colon, 21.3%.

With `CCCCNCC(O)c1cc2c(Cl)cc(Cl)cc2c2cc(C(F)(F)F)ccc12` (stereo unspecified), the growth with T-47D breast was -74.6% (active); in the assay with BT-549 breast, 11.9%; in the assay with MDA-MB-435 melanoma it was -52.7% (active); in the assay on SW-620 colon, -68.2% (active); in the assay with MCF7 breast, -83.5% (active); in the assay with HCT-116 colon, -91.7% (active). For the same compound, the values for the growth with HCC-2998 colon and with KM12 colon were -72% (active) and -89.4% (active), respectively.

With `CCN(CC)C(Cl)=Nc1ccc(Cl)cc1`, the growth in the assay with T-47D breast was 102%; in the assay on BT-549 breast, 112%; in the assay with MDA-MB-435 melanoma it was 100%; in the assay with SW-620 colon, 102%; in the assay with MCF7 breast, 101%; in the assay with HCT-116 colon it was 98.1%. Moreover, the growth in the assay on HCC-2998 colon was 101%; with KM12 colon, 107%.

As to `COc1ccc(C2CC(c3ccc(Nc4ccnc5cc(Cl)ccc45)cc3)=NN2c2ccccc2)cc1` (stereo unspecified), the growth in the assay on T-47D breast was 92.9%; in the assay on BT-549 breast, 99.8%; in the assay with MDA-MB-435 melanoma it was 80.3%; with SW-620 colon, 96.3%; in the assay with MCF7 breast it was 81.9%; with HCT-116 colon it was 72.4%. For the same compound, the growth in the assay on HCC-2998 colon was 101%; in the assay on KM12 colon, 94.2%.

Consider `CCCCOc1ncnc2nc[nH]c12`, for which the growth was 107% with T-47D breast; 97.6% with BT-549 breast; 111% in the assay with MDA-MB-435 melanoma; 108% in the assay with SW-620 colon; 96.9% with MCF7 breast; 101% in the assay on HCT-116 colon. Further, the growth in the assay on HCC-2998 colon was 111%.
